This note sets out measurements from PubChem BioAssay.

Activity calls are given as the source filed them.

Assay [1] can be described thus: compounds binding Alexa647 anti-His antibody – biochemical, small-molecule microarray, 635 nm fluorescence, artefact control for SMM control protein annotation, primary screen (AID 1128).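 Also: score merges feature fluorescence with signal-to-noise for each printed compound spot.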 The settings on record: higher = more signal.
For assay [2], the system named is Human papillomavirus type 1a E7 protein (residues 1-88). The assay is described as follows: HPV1a E7 small-molecule binders, primary screen, biochemical, small-molecule microarray, residues 1-88, 635 nm (AID 1129). As to conditions: small-molecule microarray binding, fluorescence 635 nm; higher = more signal.
In assay [3] the target is Focal adhesion kinase 1 (Homo sapiens) (UniProt Q05397). The assay is described as follows: PTK2 protein binding on printed compound slides – biochemical, small-molecule microarray, 635/667 nm fluorescence, BSA, DTT, primary screen (AID 1130).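 Also: composite of spot emission at 667 nm and signal to noise over triplicate slides.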 The settings on record: 635 nm fluorescence, higher = more signal.
The test system of assay [4] is Fibrinogen (Alexa647-labelled). As to the kind of experiment: Alexa647-fibrinogen binding to printed small molecules – biochemical, small-molecule microarray, 635/667 nm fluorescence, artefact control for SMM control-protein annotation, profiling panel (AID 1131).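 Also: z-score merges 667 nm fluorescence with per-spot signal-to-noise over triplicate slides.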 The settings on record: fibrinogen-A647 binding fluorescence, higher = more signal.
For assay [5], the target named is Follistatin (Homo sapiens) (UniProt P19883). The assay is described as follows: FST protein binding to printed compounds – biochemical, small-molecule microarray, 635/667 nm fluorescence, primary screen (AID 1132). As to conditions: 635 nm fluorescence, higher = more signal.
Assay [6] has as its target Fibroblast growth factor 2 (Homo sapiens) (UniProt P09038). The assay is described as follows: basic fibroblast growth factor binding to printed compounds – biochemical, small-molecule microarray, 635/667 nm fluorescence, primary screen (AID 1133). As to conditions: FGF2, fluorescence 635/667, higher = more signal.
The nature of assay [7]: JC-1 mitochondrial potential readout, lung cancer cells – cell-based, A549, JC-1 fluorescence, basal, 24 h, 100 nL, profiling panel (AID 1138).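 Also: A549 lung adenocarcinoma cells under basal conditions with no added stimulus; test concentration not given here.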 As to conditions: higher = more signal.
In the next assay the test system is Lefty1. The assay is described as follows: Lefty1 protein binding to printed compounds – biochemical, small-molecule microarray, 635/667 nm fluorescence, primary screen (AID 1139). The settings on record: fluorescence 635/667, higher = more signal.
Assay [8] concerns wheat germ agglutinin (Triticum aestivum), Alexa647-labelled. The assay is described as follows: Alexa647-WGA lectin binding to printed small molecules – biochemical, small-molecule microarray, 635/667 nm fluorescence, artefact control for SMM control-protein annotation, profiling panel (AID 1140).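 Also: score merges 667 nm feature emission with signal to noise over triplicate slides.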 As to conditions: WGA-A647 binding, 635 nm fluorescence, higher = more signal.
In assay [9] the target is Luciferin 4-monooxygenase (Photinus pyralis) (UniProt P08659). The assay is described as follows: inhibition of purified Photinus pyralis luciferase – biochemical, luminescence, purified enzyme, 2006 set, primary screen (AID 1141).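 Also: cell-free assay with purified firefly luciferase at 100 ng per well in PBS; test concentration not given here.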 As to conditions: purified firefly luciferase, SteadyGlo luminescence, 30 min; higher = more signal, called active from +8 up or from −8 down.
Chain of Luciferin 4-monooxygenase (Photinus pyralis) (P08659 whole entry, looked up): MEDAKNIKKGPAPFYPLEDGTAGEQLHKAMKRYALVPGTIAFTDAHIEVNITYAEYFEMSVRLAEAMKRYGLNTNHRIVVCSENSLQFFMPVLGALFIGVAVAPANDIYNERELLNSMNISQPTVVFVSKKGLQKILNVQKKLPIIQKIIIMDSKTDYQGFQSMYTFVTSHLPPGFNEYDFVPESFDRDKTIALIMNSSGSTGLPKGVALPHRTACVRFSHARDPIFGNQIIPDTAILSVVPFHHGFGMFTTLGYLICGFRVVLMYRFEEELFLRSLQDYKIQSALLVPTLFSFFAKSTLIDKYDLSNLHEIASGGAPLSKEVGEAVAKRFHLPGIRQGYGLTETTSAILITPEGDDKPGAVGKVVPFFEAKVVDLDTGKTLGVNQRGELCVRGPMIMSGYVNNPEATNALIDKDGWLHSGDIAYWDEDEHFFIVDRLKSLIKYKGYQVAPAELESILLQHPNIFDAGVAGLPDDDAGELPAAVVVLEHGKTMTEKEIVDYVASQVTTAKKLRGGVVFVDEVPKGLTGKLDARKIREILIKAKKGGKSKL

Chain of Focal adhesion kinase 1 (Homo sapiens) (Q05397 whole entry, looked up): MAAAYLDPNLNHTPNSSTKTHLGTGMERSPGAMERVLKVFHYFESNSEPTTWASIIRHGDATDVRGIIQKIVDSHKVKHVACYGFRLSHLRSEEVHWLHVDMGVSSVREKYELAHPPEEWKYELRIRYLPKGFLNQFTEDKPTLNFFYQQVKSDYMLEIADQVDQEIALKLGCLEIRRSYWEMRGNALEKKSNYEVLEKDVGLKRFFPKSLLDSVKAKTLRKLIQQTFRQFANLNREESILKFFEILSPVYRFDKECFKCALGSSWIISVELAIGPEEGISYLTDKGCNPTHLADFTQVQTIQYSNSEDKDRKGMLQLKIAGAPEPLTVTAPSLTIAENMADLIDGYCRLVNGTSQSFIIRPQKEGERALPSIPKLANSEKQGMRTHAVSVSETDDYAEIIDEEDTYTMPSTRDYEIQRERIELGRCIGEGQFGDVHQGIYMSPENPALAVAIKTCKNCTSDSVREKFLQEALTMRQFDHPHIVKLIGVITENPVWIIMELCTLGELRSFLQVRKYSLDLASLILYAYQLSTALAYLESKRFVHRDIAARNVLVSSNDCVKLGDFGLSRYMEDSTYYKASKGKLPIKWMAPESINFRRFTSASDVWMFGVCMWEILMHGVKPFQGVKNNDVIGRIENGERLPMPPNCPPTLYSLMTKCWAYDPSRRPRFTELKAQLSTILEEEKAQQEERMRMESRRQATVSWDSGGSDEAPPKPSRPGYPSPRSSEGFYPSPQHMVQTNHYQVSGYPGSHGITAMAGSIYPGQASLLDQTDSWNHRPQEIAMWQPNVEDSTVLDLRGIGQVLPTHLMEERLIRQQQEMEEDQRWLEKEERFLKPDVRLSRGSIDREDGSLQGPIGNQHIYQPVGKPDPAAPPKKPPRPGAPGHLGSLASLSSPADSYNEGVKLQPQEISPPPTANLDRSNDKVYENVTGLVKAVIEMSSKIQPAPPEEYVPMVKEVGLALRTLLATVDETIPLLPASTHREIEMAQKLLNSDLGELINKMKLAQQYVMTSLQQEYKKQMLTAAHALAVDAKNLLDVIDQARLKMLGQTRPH
Chain of Fibroblast growth factor 2 (Homo sapiens) (P09038 whole entry, looked up): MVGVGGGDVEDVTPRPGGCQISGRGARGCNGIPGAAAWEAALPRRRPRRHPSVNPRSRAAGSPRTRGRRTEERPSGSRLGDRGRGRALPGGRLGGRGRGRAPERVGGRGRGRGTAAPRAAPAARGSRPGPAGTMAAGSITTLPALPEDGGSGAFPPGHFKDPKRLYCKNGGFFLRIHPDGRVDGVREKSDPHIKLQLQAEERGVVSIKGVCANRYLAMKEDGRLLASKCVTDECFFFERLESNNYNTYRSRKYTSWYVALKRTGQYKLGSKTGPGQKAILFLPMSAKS
Chain of Follistatin (Homo sapiens) (P19883 whole entry, looked up): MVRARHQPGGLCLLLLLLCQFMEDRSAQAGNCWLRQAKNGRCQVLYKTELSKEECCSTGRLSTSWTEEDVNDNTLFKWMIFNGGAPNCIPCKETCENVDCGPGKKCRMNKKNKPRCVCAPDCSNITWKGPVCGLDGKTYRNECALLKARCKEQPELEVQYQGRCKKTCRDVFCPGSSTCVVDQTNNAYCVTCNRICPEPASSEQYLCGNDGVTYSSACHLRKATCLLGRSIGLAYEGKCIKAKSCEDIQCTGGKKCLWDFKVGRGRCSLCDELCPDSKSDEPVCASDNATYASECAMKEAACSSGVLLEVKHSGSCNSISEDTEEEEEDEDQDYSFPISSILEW

For the molecule `COC(=O)[C@@H]1CC[C@H](C)[C@@H](c2ccc(C)cc2)N1C(=O)c1ccc(C=NO[C@@H](C)c2cc(-c3c(C)cc(C)cc3C)no2)cc1`, the composite z-score in [1] was -0.637; in assay [2] it was 0.706; in assay [3] it was 0.137; in [4] it was 0.602; in [5] it was 0.365; in assay [6], 0.553. For the same molecule, the composite z-score in the assay with Lefty1 was 0.677; in [8] it was 0.0859. The z-score in assay [7] is 1.65; in assay [9], 0.195 (inactive).

Regarding `CC(CCN1CCCc2nc(C)c(C)cc21)=NO[C@@H](C)c1cn([C@H](CO)Cc2ccccc2)nn1`, the composite z-score in [1] is 0.14; in assay [2], 0.0974; in assay [3] it was 0.338; in assay [4], 0.279; in [5], 0.764; in [6], 0.957. Also, the composite z-score in the assay on Lefty1 was determined as 0.671; in assay [8], 0.152. Moreover, the values for the z-score in assay [7] and in assay [9] were -0.088 and -0.224 (inactive), respectively.

Turning to `COc1ccc(COC(=O)NN=C2C[C@@H](O)[C@@H](O)[C@@H]3[C@@H]4C(=O)N(Cc5ccc6c(c5)OCO6)C(=O)[C@@H]4CC[C@H]23)cc1`, the composite z-score is -0.0397 in assay [1]; -0.474 in assay [2]; -0.126 in assay [3]; -0.261 in assay [4]; -1.12 in assay [5]; -1.21 in assay [6]. Further, the composite z-score in the assay on Lefty1 was -1.06; in [8] it was 0.801. In addition, the z-score in [7] is 0.419; in assay [9] it was 0.506 (inactive).

For `COC(=O)[C@@H]1CC[C@H](C)[C@@H](c2ccc(C)cc2)N1C(=O)c1ccc(C=NOC[C@@H](O)[C@H]2O[C@@H]3OC(C)(C)O[C@@H]3[C@H]2O)cc1`, the composite z-score was determined as 0.266 in assay [1]; 1.03 in assay [2]; 0.158 in [3]; 0.953 in assay [4]; 0.49 in assay [5]; 0.63 in assay [6]. Also, the composite z-score in the assay on Lefty1 is 0.367; in assay [8] it was 0.506. Further, the z-score in assay [7] is -1.78; in [9], -0.297 (inactive).

`CCOC(=O)[C@H](Cc1ccccc1)NC(=O)CCC1CC(OC(=O)NCc2ccc3c(c2)OCO3)CC2(CCCC(COC(=O)NCCCN3CCCC3=O)O2)O1` (stereo not given in full): the composite z-score in assay [1] worked out at 0.556; in assay [2] it was 0.959; in assay [3], 0.28; in [4], 0.87; in [5] it was 0.72; in assay [6], 0.537. The figures for the composite z-score (in the assay on Lefty1; in assay [8]) were 0.428 and 0.305, respectively. For the same molecule, the z-score in assay [7] is 0.232; in assay [9], 1.12 (inactive).

Take `COC(=O)CC=C[C@@H](C)[C@@H](C=NOC(C)CN1CCCc2nc(C)c(C)cc21)NS(=O)(=O)c1ccc(C)cc1` (stereo not given in full): the composite z-score in assay [1] came out at 2.64; in [2], 0.549; in assay [3], 0.299; in assay [4], 0.451; in assay [5] it was 0.789; in [6], 0.533. In addition, the composite z-score in the assay with Lefty1 came out at 0.765; in assay [8] it was 0.11. Besides, the z-score was 0.835 in assay [7] and 0.679 (inactive) in assay [9].

Consider `O=C1C2=CC[C@H]3C(=O)N(c4ccc(F)cc4F)C(=O)[C@H]3[C@H]2[C@H](O)[C@@H]2O[C@H]12`, for which the composite z-score in assay [1] was 0.0402; in assay [2], 0.679; in [3], -0.059; in assay [4], 0.0936; in assay [5] it was 0.397; in [6], 0.34. In addition, the results for the composite z-score (with Lefty1; in assay [8]) were 0.616 and -0.0273, respectively. Also, the z-score in [7] is 0.0712; in assay [9], -0.51 (inactive).

In the case of `C#CCCCON=C1[C@H]2CCn3c(=O)n([C@@H](CC)c4ccccc4)c(=O)n3[C@H]2[C@H](O)[C@@H]2O[C@H]12`, the composite z-score is 0.114 in assay [1]; -0.256 in assay [2]; 0.235 in assay [3]; -0.509 in [4]; 0.587 in [5]; 0.639 in assay [6]. Moreover, the composite z-score in the assay on Lefty1 was 0.368; in assay [8], 0.283. The z-score in assay [7] was 0.351; in assay [9], -0.0508 (inactive).

Regarding `CON=C(C)CCN1CCc2nc(-c3ccccc3)c(-c3ccccc3)cc2C1`, the composite z-score is -0.634 in assay [1]; -0.545 in assay [2]; -0.414 in assay [3]; 0.838 in assay [4]; 0.944 in [5]; 0.344 in assay [6]. Besides, the composite z-score in the assay on Lefty1 was 0.686; in [8], 0.801. Besides, the figures for the z-score in [7] and in assay [9] were 2.9 and 0.326 (inactive), respectively.

In the case of `COC(=O)CC=C[C@@H](C)[C@@H](C=NOC(C)CN1CCCCc2nc(C)c(C)cc21)NS(=O)(=O)c1ccc(C)cc1` (stereo not given in full), the composite z-score was 0.0454 in [1]; 0.156 in assay [2]; 0.0646 in assay [3]; -0.207 in assay [4]; 0.927 in [5]; 0.601 in [6]. Besides, the composite z-score with Lefty1 amounted to 0.417; in assay [8], 0.0721. Besides, the z-score in [7] is -0.297; in [9], 0.183 (inactive).

Regarding `COc1cccc([C@H]2Oc3ccc(OC)cc3C(=NOCC[C@@H]3C=C[C@H](OC(C)=O)[C@@H](COC(C)=O)O3)[C@@H]2O)c1`, the composite z-score in assay [1] is -0.972; in assay [2], 0.562; in [3] it was 0.292; in assay [4], 0.967; in assay [5], 0.37; in assay [6], 0.462. The composite z-score stood at 0.329 in the assay with Lefty1 and 0.274 in [8]. For the same molecule, the z-score in assay [7] was -0.806; in [9] it was 1.14 (inactive).

For the molecule `COC(=O)[C@H](CCSC)NC(=O)CC=C[C@@H](C)CO`, the composite z-score is 0.293 in assay [1]; 0.127 in [2]; 0.0533 in [3]; -0.922 in assay [4]; 1.1 in assay [5]; 1.73 in [6]. The values for the composite z-score (in the assay with Lefty1; in assay [8]) were 1.6 and -0.701, respectively. The z-score in [7] is -1.08; in assay [9] it was -0.08 (inactive).

Regarding `CCOC(=O)CCN1C(=O)[C@H]2[C@H]3[C@H](O)[C@H](O)CC(=NOCC(C)C)[C@@H]3CC[C@H]2C1=O`, the composite z-score was -0.957 in assay [1]; -0.263 in assay [2]; -0.286 in assay [3]; -0.586 in assay [4]; 0.91 in assay [5]; 1.14 in assay [6]. Besides, the composite z-score in the assay with Lefty1 was 0.929; in assay [8] it was 0.0456. Also, the z-score in [7] was -0.478; in assay [9] it was 0.826 (inactive).

Consider `COC(=O)CC=C[C@@H](C)[C@@H](C=NOC[C@@H](O)[C@H]1O[C@@H]2OC(C)(C)O[C@@H]2[C@H]1O)OC`, for which the composite z-score in [1] stood at 1.57; in assay [2], 0.612; in assay [3], 0.167; in assay [4], 0.0843; in assay [5], 0.834; in assay [6], 0.943. Also, the composite z-score with Lefty1 was 0.59; in assay [8] it was 0.006. The z-score was 0.0187 in assay [7] and -0.512 (inactive) in assay [9].

`COC(=O)[C@H](C)NC(=O)CCC1CC(OC(=O)NCc2ccc3c(c2)OCO3)CC2(CCCC(COC(=O)NCCc3ccc(Cl)cc3)O2)O1` (stereo not given in full): the composite z-score in assay [1] amounted to 1.22; in [2], 0.377; in assay [3] it was 0.142; in [4], 0.275; in assay [5], 0.758; in [6], 0.742. The composite z-score with Lefty1 came out at 0.398; in [8] it was 0.268. The results for the z-score in assay [7] and in [9] were -0.928 and 0.839 (inactive), respectively.

As for `COc1ccc(O[C@H]2C=C[C@@H](c3ccccc3)O[C@@H]2CON=C(C)CCN2CCCc3nc(C)c(C)cc32)cc1`, the composite z-score was 1.5 in assay [1]; 0.957 in [2]; 0.0143 in [3]; 0.328 in [4]; 0.651 in assay [5]; 0.529 in assay [6]. The composite z-score with Lefty1 came out at 0.408; in assay [8], 0.584. In addition, the z-score in assay [7] was 1.16; in assay [9], 0.715 (inactive).
